M1 antag: blocks human M1 muscarinic receptor; P11229; CHO-K1 hM1, Fluo-8 calcium fluorescence, ACh EC80 antagonist; inhibition, % at 3 µM; hit rate 1.3% among 360,000;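 active = percent inhibition above its own plate's cutoff, namely the mean of that plate's compound wells plus 3 SD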;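 note: peak over basal fluorescence ratio during 140 s after agonist addition; 0% = ACh EC80 plus DMSO and 100% = DMSO alone without agonist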
Target sequence (P11229 whole entry, looked up): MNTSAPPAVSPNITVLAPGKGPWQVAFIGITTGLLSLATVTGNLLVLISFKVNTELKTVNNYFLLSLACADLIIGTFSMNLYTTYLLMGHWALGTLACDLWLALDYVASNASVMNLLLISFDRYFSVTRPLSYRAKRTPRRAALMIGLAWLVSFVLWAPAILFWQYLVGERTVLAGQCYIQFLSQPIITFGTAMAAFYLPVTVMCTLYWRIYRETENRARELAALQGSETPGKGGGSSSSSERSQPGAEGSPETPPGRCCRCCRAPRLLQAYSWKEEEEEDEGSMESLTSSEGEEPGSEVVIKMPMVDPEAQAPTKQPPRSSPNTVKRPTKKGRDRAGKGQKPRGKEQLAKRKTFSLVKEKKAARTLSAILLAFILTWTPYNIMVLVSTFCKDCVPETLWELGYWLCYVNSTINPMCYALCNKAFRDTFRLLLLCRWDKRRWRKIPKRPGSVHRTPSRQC
CHRM1 PAM: human CHRM1 positive allosteric modulation; CHO-K1 hM1, Fluo-8 calcium fluorescence, ACh EC20; 0% = ACh EC20, 100% = maximal ACh; activation, % at 3 µM; AID 588819; hit rate 0.088% among 360,000; P11229; in the data active = activation above about 19%, passing the limit was not always enough
CHRM1 agonist: activates human CHRM1 receptor; P11229; CHO-K1 hM1, Fluo-8 calcium fluorescence, agonist mode; 0% DMSO, 100% acetylcholine EC100; activation, % at 3 µM; hit rate 0.33% among 360,000; AID 588814;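 active = activation above the run's mean compound activation plus 3 SD, cut at about 16% in these data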;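 note: peak over basal fluorescence ratio within a 140 s kinetic read after compound addition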
CHO-K1 Ca PAM: counter-screen for M1 PAMs: effect in parental CHO-K1 cells; hit rate 0.02% among 360,000; activation, % at 3 µM; ATP EC20, Fluo-8 calcium fluorescence; 0% at ATP EC20, 100% at ATP max; AID 602247;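 active = activation above the run cutoff, the mean activation of all test compounds plus 3 SD, cut at about 40% in these data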;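 note: peak over basal fluorescence ratio in a 140 s read after ATP addition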
CHO-K1 Ca antag: nonselective inhibitor or artifact in parental CHO-K1 cells; ATP-induced calcium, Fluo-8 fluorescence; inhibition, % at 3 µM; hit rate 0.6% among 360,000;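 active = inhibition above a per-plate cutoff, the plate's mean sample inhibition plus 3 SD, cut at about 24% in these data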;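 note: 0% = DMSO plus EC80 ATP and 100% = DMSO alone without ATP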
CHO-K1 Ca ag: counter-screen for M1 agonists: effect in parental CHO-K1 cells | Fluo-8 calcium fluorescence; scaled to maximal ATP response, vehicle zero | activation, % at 3 µM | hit rate 0.48% among 360,000; in the data active = activation above about 15%;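 note: untransfected CHO-K1 host cells lacking M1 receptor as counterscreen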
The depositor's hits bear a star. Only some compounds are listed: those with a hit (about 2.4% of all), similar ones and a draw of the others.

SMILES | M1 antag | CHRM1 PAM | CHRM1 agonist | CHO-K1 Ca PAM | CHO-K1 Ca antag | CHO-K1 Ca ag
CC1=C/C(=N\OC(=O)/C=C/c2ccccc2)C(C)=CC1=O | 0.5 | 11.1 | 1.3 | -3.6 | 28.2* | -0.1
CC[C@@H](C)[C@@H]1CN([C@@H](C)CN2CCC[C@H]2CN2C(N)=NC[C@H]2CC(C)C)C(=N)N1CCc1ccc(Cl)c(Cl)c1 | 38.5* | -39.4 | -13.3 | 10.6 | -3.5 | -0.3
O=C(NC1CCCC1)C(c1ccccn1)N(C(=O)c1csnn1)c1ccccc1Br (centres undefined) | -20.3 | 3.6 | -2.4 | 7.6 | 0.3 | 1.1
OC(CCN1CCCC1)(c1ccccc1)C1CCCCC1 (centres undefined) | 96.8* | -25.5 | -8.0 | 21.3 | -9.3 | 0.6
CC(Sc1nnc(C2CC2)n1-c1ccccc1)C(=O)N1CCCC1 (centres undefined) | -16.2 | 14.1 | -2.0 | 3.1 | -11.5 | 1.0
Cc1cc(C)cc(NS(=O)(=O)c2c(C)[nH]c(=O)[nH]c2=O)c1 | -15.0 | 10.7 | -2.4 | 4.0 | 27.1* | 1.9
CCCCc1ccc(NC(=O)CN(C)CC(=O)Nc2ccccc2Cl)cc1 | -4.8 | 5.7 | -5.3 | 16.5 | 8.3 | 0.2
COc1ccc(C(CNc2nc(-c3cccnc3)nc3ccccc23)N(C)C)cc1 (centres undefined) | 33.3* | -30.6 | -11.0 | 3.8 | 3.7 | 2.6
CCCc1nnc(NC(=S)Nc2ccccc2)s1 | 3.0 | -0.1 | -1.6 | -8.6 | -15.8 | 0.1
Cc1ccc(C(=O)N2CCCC(C(=O)Nc3cccc(-c4ccc(F)cc4)c3)C2)cn1 (centres undefined) | -14.4 | 3.4 | -1.3 | 5.5 | -12.1 | 5.9
CC(C)Cc1ccc(C(C)C(=O)Nc2nccs2)cc1 (centres undefined) | -1.0 | 0.5 | 23.6* | 21.7 | 7.8 | 16.5*
O=C(O)c1cc(Br)ccc1NS(=O)(=O)c1cccc2nsnc12 | 10.6 | -0.8 | 0.1 | -25.1 | 27.3* | -0.9
CCOC(=O)C1CCCN(C(=S)NC2CCCC2)C1 (centres undefined) | 3.4 | -19.1 | 50.5* | 18.5 | -5.7 | 1.3
COC(=O)c1ccc(CSc2nc3ccccc3c(=O)n2CC(C)C)o1 | 18.4 | -10.2 | -4.5 | -6.7 | 5.4 | 0.0
Clc1ccc(SCCOCCN2CCCCCC2)cc1 | 42.0* | -27.0 | -7.4 | -2.4 | 3.8 | 0.5
COc1ccc(OCC(=O)NC(=O)c2ccccc2OC)c([N+](=O)[O-])c1 | -7.1 | 4.5 | -1.9 | 5.7 | -10.5 | 3.0
COc1ccc(C(=O)Nc2c3c(nn2-c2ccc(Cl)cc2)CS(=O)(=O)C3)cc1 | -13.9 | 7.0 | 2.1 | -2.4 | -13.2 | 1.4
Cc1nc2nc(SCC(=O)NCCCN3CCCC3)nn2c(C)c1Cc1ccccc1Cl | 81.2* | -36.8 | -12.4 | 8.3 | -9.8 | 0.2
CN1CCCC(CC2Oc3ccccc3Sc3ccccc32)C1 (centres undefined) | 99.3* | -24.2 | -9.2 | 3.6 | -4.4 | 1.8
O=C1c2ccccc2C2N1CCCN2C(=O)c1sc2ccccc2c1Cl (centres undefined) | 23.0 | -19.7 | 1.0 | -14.6 | 10.7 | 8.6
O=C(c1ccncc1)N1CCN(C2CCC(c3ccccc3)CC2)CC1 (centres undefined) | 10.9 | -1.6 | -0.5 | 4.0 | -11.4 | 1.7
COc1nccc(-c2ccc(F)cc2)c1C#N | -6.5 | 5.2 | -7.8 | 6.6 | -2.8 | -0.5
CCCCCOc1ccc2oc(=O)c3c(c2c1)CCCN3C(=O)CN1CCCC(C(=O)OCC)C1 (centres undefined) | 34.7* | -19.0 | -3.7 | 5.0 | 6.8 | 0.1
COc1ccccc1C(NC(=O)C1CCCCC1)c1c(O)ccc2ccccc12 (centres undefined) | 5.2 | -3.5 | -4.7 | 16.1 | 2.6 | 20.2*
CCOc1ccc(NC(=S)Nc2ccccc2C2CC2)cc1 | 10.3 | -9.5 | -6.4 | -15.2 | 25.5* | -0.3
SMILES | M1 antag | CHRM1 PAM | CHRM1 agonist | CHO-K1 Ca PAM | CHO-K1 Ca antag | CHO-K1 Ca ag
CC1CN(C(=O)COC(=O)c2ccc(Cl)c(S(=O)(=O)N3CCCCC3)c2)CC(C)O1 (centres undefined) | -9.8 | 12.5 | -10.3 | 12.6 | 7.1 | 19.6*
CCC(Sc1nc2ncccc2[nH]1)C(=O)NCCc1ccccc1 (centres undefined) | -11.9 | 5.4 | -7.8 | 18.7 | -5.2 | 1.4
CCOc1ccc(N2C(=O)CC(NCC#N)C2=O)cc1 (centres undefined) | -5.3 | 7.4 | -2.6 | 3.4 | 1.7 | -0.3
COc1ccc(Br)cc1CSC(=N)N | -0.1 | -1.0 | -13.2 | 3.1 | 0.7 | 2.5
CCOC(=O)c1ccc(CNCc2ccccc2)cc1 | 51.5* | -24.1 | -11.5 | 6.6 | 3.7 | 0.3
O=C(Nc1nccs1)C1CC(=O)N(CCc2ccc(F)cc2)C1 (centres undefined) | 3.7 | 2.5 | 0.8 | -14.2 | -9.6 | 1.7
c1ccc(-c2ccc(CNC3CC3)cc2)cc1 | 2.5 | -2.0 | -8.2 | 9.8 | 3.3 | 1.3
CN(CC(O)COC(c1ccccc1)c1ccccc1)C1CCCCC1 (centres undefined) | 29.6* | -32.0 | -12.4 | 15.0 | -11.2 | 1.9
CN1CCN(c2ccc(S(=O)(=O)N3CCOCC3)cc2NC(=O)CSCc2ccccc2)CC1 | -8.5 | 6.3 | -8.7 | 6.2 | -16.3 | -1.4
CC(=O)Nc1cc2nc(C)n(Cc3ccccc3[N+](=O)[O-])c2nc1C | -14.8 | 7.1 | -3.8 | 10.0 | -10.3 | 0.5
COC(=O)C1=C(C)NC(C)=C(C(=O)OC)C1c1ccc(-c2cccc([N+](=O)[O-])c2)o1 | -19.2 | 12.0 | -1.2 | 1.4 | 11.7 | 0.9
CCC1(c2ccc(F)cc2)NC(=O)N(CC(=O)Nc2ccc(N3CCCCC3)cc2)C1=O (centres undefined) | 2.6 | 5.2 | 16.8* | 10.7 | 7.4 | 10.5
O=C(Nc1ccc(C(=O)NCCCN2CCCCC2)cc1)C1=CSCCO1 | 17.3 | -5.6 | -0.6 | -11.3 | 2.2 | 5.7
CN(Cc1ccccc1O)CC1CCCN(CCc2ccc(Cl)cc2)C1 (centres undefined) | 80.0* | -29.4 | -9.2 | -7.2 | 8.4 | 0.4
CCNC(=S)NNC(=S)NCc1ccccc1 | 2.3 | -3.5 | -2.5 | 4.8 | -11.3 | -0.2
CCCCCCCCCCOC(=O)Cn1c(COc2ccccc2C)[n+](C)c2ccccc21 | 86.3* | -29.6 | -9.9 | 4.3 | -0.9 | 0.3
COc1cccc(CN2CC(C(=O)N(C)C3CCOCC3)CCC2=O)c1 (centres undefined) | -9.0 | 2.7 | -3.7 | -5.8 | 29.5* | 0.2
Cc1cccc(-c2nc(S(=O)(=O)c3ccc(F)cc3)c(NCCCN3CCOCC3)o2)c1 | 6.3 | -2.3 | -4.7 | 5.7 | -7.6 | 1.5
CC(=O)N1CCc2cc(NC(=O)C3(C)CCN3Cc3ccccc3OC(F)F)ccc21 (centres undefined) | -4.0 | -4.8 | -2.8 | 26.4 | -25.1 | 4.3

Compound activity from PubChem BioAssay.
